# Experimental data: the supplement of paper PMC11732987, “Enantioselective OTUD7B fragment discovery through chemoproteomics screening and high-throughput optimisation” (Communications Chemistry, 2025)
# A number with no mark means an inactive call.
# Assays:
# Experiment in all cases: log2 ratio of Biotin-Ahx-Ub-VS probe labelling (fragment/DMSO); higher = less target engagement (more negative = stronger competition), active = hit call of the paper (q ≤ 0.05, log2 ratio ≤ -1)
# Conditions in all cases: compound concentration: 200 uM; treatment time: 3 h
# OTUD6B = target: T1, OTUD6B (UniProt Q8N6M0)
# T1 sequence (whole entry): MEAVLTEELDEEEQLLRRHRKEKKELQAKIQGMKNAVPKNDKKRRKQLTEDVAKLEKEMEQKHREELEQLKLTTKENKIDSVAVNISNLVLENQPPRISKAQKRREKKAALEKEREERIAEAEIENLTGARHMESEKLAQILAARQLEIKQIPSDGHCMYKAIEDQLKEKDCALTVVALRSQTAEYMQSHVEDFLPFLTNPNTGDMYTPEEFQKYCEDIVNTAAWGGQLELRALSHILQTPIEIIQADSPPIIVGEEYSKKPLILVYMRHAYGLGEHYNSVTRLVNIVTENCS
# Outline: (§1)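 Fragment (200 µM) or vehicle was incubated for 3 h with triplicate HEK293T lysate samples of 495 µg, which were then treated with Biotin-Ahx-Ub-VS at 0.5 µM final for 1 h. Labelled DUBs were enriched on NeutrAvidin, digested with LysC and trypsin, and analysed by diaPASEF LC-MS/MS. Values are average log2 fragment/vehicle ratios from an unpaired t-test on global-median-normalised Spectronaut label-free quantities, using proteins with ≥2 unique peptides.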
# OTUD7B = target: T2, OTUD7B (UniProt Q6GQQ9)
# T2 sequence (whole entry): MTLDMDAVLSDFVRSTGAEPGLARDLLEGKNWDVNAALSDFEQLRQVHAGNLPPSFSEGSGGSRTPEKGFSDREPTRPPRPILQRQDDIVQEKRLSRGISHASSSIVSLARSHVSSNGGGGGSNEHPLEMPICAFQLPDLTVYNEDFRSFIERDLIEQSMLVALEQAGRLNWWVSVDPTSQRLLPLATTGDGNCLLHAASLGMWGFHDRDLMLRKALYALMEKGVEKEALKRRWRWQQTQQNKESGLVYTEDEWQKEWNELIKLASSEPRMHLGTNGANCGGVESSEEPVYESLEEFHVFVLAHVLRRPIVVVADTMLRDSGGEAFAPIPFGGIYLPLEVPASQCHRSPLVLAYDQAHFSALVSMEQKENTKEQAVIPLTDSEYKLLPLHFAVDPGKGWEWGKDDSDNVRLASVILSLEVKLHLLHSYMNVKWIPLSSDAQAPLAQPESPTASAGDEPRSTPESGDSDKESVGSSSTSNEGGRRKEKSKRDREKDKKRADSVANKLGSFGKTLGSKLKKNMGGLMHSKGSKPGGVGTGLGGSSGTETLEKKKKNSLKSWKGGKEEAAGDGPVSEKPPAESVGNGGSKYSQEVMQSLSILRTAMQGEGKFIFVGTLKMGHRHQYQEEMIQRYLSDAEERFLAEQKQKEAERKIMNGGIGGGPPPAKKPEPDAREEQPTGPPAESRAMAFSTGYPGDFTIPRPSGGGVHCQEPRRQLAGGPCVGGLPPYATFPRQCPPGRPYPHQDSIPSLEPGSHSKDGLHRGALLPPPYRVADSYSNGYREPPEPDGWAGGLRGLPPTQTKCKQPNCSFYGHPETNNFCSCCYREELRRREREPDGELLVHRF
# Outline: as §1
# PRPF8 = PRPF8 (UniProt Q6P2Q9)
# Outline: as §1
# PSMD7 = target: T3, PSMD7 (UniProt P51665)
# T3 sequence (whole entry): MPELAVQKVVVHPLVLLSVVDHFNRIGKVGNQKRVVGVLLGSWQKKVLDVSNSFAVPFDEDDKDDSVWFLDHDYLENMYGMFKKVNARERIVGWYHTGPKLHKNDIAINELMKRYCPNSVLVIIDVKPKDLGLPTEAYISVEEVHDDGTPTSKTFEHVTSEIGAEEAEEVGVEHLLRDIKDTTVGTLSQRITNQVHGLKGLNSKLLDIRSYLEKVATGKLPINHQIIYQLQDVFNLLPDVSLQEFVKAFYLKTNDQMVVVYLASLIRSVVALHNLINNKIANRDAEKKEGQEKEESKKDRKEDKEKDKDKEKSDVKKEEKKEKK
# Outline: as §1
# UCHL1 = UCHL1 (UniProt P09936)
# Outline: as §1
# UCHL3 = target: T4, UCHL3 (UniProt P15374)
# T4 sequence (whole entry): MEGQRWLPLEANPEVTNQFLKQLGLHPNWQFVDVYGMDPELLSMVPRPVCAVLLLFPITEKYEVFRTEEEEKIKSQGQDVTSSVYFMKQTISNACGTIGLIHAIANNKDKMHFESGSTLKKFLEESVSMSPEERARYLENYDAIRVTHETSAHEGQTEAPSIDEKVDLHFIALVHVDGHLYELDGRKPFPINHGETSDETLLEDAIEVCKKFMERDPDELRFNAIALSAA
# Outline: as §1
# UCHL5 = target: T5, UCHL5 (UniProt Q9Y5K5)
# T5 sequence (whole entry): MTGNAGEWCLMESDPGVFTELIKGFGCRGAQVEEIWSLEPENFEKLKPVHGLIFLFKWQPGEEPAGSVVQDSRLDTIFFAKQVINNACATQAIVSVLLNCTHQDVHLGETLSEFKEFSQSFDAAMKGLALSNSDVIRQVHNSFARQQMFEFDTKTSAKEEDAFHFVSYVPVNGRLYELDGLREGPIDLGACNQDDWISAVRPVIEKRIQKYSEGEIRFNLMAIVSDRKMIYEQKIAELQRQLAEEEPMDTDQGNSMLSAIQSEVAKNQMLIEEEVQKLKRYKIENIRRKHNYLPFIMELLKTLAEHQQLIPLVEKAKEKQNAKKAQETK
# Outline: as §1
# USP10 = USP10 (UniProt Q14694)
# Outline: as §1
# USP15 = target: T6, USP15 (UniProt Q9Y4E8)
# T6 sequence (whole entry): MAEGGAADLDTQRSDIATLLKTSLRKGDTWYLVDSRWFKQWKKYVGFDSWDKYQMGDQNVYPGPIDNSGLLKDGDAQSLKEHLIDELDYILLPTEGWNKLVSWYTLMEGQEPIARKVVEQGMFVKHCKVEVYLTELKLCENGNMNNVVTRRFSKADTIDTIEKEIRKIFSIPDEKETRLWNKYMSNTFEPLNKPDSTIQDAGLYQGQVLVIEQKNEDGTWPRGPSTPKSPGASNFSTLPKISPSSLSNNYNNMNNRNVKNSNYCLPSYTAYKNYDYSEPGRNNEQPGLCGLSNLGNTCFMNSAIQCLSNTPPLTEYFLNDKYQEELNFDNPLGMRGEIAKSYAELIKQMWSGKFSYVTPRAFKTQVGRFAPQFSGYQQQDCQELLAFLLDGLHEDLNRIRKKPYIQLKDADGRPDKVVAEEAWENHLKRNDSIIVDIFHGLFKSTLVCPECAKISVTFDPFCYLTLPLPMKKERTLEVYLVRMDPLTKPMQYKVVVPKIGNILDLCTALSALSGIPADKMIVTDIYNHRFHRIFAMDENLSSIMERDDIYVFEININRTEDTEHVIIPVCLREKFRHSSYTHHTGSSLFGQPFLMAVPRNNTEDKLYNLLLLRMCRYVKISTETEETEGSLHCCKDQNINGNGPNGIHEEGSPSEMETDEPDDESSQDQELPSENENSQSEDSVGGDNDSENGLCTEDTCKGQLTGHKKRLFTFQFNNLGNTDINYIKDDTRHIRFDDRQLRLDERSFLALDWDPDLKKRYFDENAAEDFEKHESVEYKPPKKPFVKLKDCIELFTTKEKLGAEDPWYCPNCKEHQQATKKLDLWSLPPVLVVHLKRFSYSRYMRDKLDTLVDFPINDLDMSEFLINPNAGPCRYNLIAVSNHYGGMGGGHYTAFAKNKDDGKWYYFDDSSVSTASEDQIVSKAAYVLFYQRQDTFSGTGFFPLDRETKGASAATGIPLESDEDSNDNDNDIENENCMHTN
# Outline: as §1
# USP16 = USP16 (UniProt Q9Y5T5)
# Outline: as §1
# USP16, sequence (Q9Y5T5 whole entry, looked up): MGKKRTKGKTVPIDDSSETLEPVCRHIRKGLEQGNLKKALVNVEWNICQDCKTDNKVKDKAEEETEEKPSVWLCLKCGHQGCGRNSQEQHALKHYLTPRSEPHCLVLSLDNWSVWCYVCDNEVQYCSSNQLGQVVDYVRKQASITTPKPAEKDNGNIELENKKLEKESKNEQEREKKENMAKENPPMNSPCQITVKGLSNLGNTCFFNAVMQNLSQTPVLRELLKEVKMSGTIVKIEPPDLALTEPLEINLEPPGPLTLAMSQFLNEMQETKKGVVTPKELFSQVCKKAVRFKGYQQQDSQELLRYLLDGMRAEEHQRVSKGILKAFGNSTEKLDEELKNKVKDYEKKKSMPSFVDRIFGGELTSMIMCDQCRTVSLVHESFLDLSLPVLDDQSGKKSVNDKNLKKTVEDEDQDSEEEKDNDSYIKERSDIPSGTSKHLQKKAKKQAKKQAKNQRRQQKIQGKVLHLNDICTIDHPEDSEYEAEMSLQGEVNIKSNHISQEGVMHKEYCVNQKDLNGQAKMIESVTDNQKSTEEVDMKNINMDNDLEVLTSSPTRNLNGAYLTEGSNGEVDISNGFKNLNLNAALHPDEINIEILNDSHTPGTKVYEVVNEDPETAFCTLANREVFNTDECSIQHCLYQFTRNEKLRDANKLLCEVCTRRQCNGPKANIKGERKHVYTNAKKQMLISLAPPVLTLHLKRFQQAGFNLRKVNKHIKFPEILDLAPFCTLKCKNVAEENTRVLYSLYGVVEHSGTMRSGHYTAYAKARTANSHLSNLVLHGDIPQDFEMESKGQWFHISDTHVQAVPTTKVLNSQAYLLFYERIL
# USP10, sequence (Q14694 whole entry): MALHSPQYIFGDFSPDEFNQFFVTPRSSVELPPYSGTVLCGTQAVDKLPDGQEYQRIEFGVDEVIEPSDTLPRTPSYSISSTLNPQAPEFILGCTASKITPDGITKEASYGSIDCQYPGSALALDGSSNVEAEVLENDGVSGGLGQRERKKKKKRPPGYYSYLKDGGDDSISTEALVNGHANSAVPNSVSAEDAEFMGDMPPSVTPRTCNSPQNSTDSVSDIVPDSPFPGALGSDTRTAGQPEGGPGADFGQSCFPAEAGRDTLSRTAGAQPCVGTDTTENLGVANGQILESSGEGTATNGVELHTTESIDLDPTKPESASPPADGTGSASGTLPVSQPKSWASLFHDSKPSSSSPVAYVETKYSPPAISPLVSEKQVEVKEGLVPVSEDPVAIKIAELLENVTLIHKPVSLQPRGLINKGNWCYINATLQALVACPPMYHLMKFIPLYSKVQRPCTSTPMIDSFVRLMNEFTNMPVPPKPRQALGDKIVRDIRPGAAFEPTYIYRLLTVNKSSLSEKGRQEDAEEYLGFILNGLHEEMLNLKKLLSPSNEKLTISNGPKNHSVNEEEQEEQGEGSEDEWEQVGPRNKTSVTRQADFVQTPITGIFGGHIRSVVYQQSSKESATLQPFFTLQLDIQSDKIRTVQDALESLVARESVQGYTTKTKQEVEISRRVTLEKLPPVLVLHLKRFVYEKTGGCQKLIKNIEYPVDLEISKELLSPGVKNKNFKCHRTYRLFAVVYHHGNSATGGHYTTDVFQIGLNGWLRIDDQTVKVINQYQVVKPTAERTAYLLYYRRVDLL
# UCHL1, sequence (P09936 whole entry, looked up): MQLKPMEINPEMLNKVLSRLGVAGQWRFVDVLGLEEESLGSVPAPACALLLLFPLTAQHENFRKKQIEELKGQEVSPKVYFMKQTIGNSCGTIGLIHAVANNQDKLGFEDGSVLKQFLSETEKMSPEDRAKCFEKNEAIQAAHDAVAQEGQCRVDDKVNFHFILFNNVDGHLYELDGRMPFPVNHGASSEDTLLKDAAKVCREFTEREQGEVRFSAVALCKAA
compound,measurement,setting,value
Cc1ccc(-c2nnc(C)[nH]2)c(NC(=O)CCl)c1,log2 ratio of Biotin-Ahx-Ub-VS probe labelling,OTUD6B,-0.00419
same,log2 ratio of Biotin-Ahx-Ub-VS probe labelling,OTUD7B,-0.183
same,log2 ratio of Biotin-Ahx-Ub-VS probe labelling,PRPF8,-0.0454
same,log2 ratio of Biotin-Ahx-Ub-VS probe labelling,PSMD7,-0.177
same,log2 ratio of Biotin-Ahx-Ub-VS probe labelling,UCHL1,-1.14 (active)
same,log2 ratio of Biotin-Ahx-Ub-VS probe labelling,UCHL3,0.176
same,log2 ratio of Biotin-Ahx-Ub-VS probe labelling,UCHL5,-0.152
same,log2 ratio of Biotin-Ahx-Ub-VS probe labelling,USP10,0.0193
same,log2 ratio of Biotin-Ahx-Ub-VS probe labelling,USP15,-0.0491
same,log2 ratio of Biotin-Ahx-Ub-VS probe labelling,USP16,0.114
